Test results reported in ChEMBL document CHEMBL1961873, “Compounds: GSK PKIS; Assays: Nanosyn kinase panel” (2012).

Molecular target: Protein kinase C beta type (Homo sapiens) (UniProt P05771)
Details: at 1 µM
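Note: mean inhibition value, enzyme form tested was the PKC-beta1 splice variant.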

Protein kinase C beta type (Homo sapiens), sequence (P05771 2-671 limits assumed): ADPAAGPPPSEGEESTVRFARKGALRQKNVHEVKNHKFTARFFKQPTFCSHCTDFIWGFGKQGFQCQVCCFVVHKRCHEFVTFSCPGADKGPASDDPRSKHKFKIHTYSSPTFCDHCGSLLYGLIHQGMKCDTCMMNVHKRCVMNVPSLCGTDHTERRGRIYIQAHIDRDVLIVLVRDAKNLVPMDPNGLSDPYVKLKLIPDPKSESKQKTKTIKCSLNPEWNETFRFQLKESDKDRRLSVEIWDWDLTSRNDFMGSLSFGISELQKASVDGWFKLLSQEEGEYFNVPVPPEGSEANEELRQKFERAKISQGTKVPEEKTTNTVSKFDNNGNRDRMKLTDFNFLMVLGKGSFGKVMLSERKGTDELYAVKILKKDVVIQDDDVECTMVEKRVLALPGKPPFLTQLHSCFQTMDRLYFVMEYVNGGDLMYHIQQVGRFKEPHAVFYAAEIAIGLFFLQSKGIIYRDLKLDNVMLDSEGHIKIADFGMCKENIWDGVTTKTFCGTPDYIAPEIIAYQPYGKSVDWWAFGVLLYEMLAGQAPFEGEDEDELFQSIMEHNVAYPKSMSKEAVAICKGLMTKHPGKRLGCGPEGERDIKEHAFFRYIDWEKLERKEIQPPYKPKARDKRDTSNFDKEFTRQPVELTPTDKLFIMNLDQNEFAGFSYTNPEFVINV

| SMILES | inhibition |
| --- | --- |
| COc1ccc(-c2coc3ncnc(N)c23)cc1 | -0.25% |
| Cc1cc(O)cc(C)c1/C=C/c1cncc(-c2nn[nH]n2)c1 | 2.35% |
| NCc1ccc(-c2nc(-c3ccc(Cl)c(O)c3)c(-c3ccncc3)[nH]2)cc1 | 27.9% |
| Cc1ccc(C(=O)NC2CCCCC2)cc1-c1ccc(C(=O)NCC2CC2)cc1 | 1.93% |
| COc1cccc(-n2ncc3c(N/N=C/c4cccc(F)c4)ncnc32)c1 | 1.36% |
| [O-][S+]1CCN(Cc2ccc(-c3ccc4ncnc(Nc5ccc(OCc6ccccc6)c(F)c5)c4c3)o2)CC1 | -0.42% |
| COc1cc2c(cc1Nc1nc(N3CCc4ccccc43)c3cc[nH]c3n1)N(C(=O)CN(C)C)CC2 | 0.59% |
| COc1cc2ncn(-c3cc(OCc4ccccc4Cl)c(C(N)=O)s3)c2cc1OC | 0.68% |
| COc1ccccc1Nc1ncc(-c2ccccc2)o1 | -6.48% |
| c1cnn2ncc(-c3ccnc(Nc4ccc5c(c4)OCCO5)n3)c2c1 | 4.36% |
| CS(=O)(=O)CCN(CC#N)Cc1ccc(-c2ccc3ncnc(Nc4ccc(OCc5cccc(F)c5)c(Cl)c4)c3c2)o1 | -1.95% |
| CS(=O)(=O)CCNCc1ccc(-c2ccc3ncnc(Nc4ccc(OCc5cccc(F)c5)c(C(F)(F)F)c4)c3c2)o1 | 1.62% |
| COc1ccc(-c2nn3ncccc3c2-c2ccnc(Nc3ccc(Cl)c(C(F)(F)F)c3)n2)cc1 | 3.13% |
| CCn1c(-c2nonc2N)nc2ccncc21 | 1.95% |
| Nc1ncnc2occ(-c3ccc(NC(=O)Nc4cccc(C(F)(F)F)c4)cc3)c12 | 12.6% |
| CC(C)=Cc1cccc2c1/C(=N/Nc1ccc(S(N)(=O)=O)cc1)C(=O)N2 | 1.55% |
| Fc1cccc(COc2ccc(Nc3ncnc4cc(-c5ccc[nH]5)sc34)cc2Cl)c1 | 0.9% |

| SMILES | inhibition |
| --- | --- |
| CCN1CCC(CC(=O)Nc2n[nH]c3nc(-c4cccs4)c(Br)cc23)CC1 | 1.35% |
| NC(=O)c1ccc(-c2nc(-c3ccccn3)c(-c3ccc4c(c3)OCO4)[nH]2)cc1 | 2.78% |
| CCn1c(-c2nonc2N)nc2c(C#CC(C)(C)O)nc(OC[C@@H](N)c3ccccc3)cc21 | 36% |
| CCn1c(-c2nonc2N)nc2cncc(C(=O)N3CC[C@H](N)C3)c21 | 74.5% |
| Cc1ccc(NC(=O)c2ccnc(N3CCCC3)c2)cc1-c1ccc(C(=O)NCC2CC2)cc1 | -1.68% |
| COc1cc(C)c(NC(=O)CN(C)C)cc1Nc1nc(Nc2cccc(F)c2C(N)=O)c2cc[nH]c2n1 | -0.1% |
| CCn1c(-c2nonc2N)nc2cnc(Oc3cccc(NC(=O)c4ccc(OCCN5CCOCC5)cc4)c3)cc21 | 64.2% |
| Nc1nc(-c2ccc3c(c2)C(=Cc2cc(Br)c(O)c(Br)c2)C(=O)N3)cs1 | 0.52% |
| COc1ccc(-c2ccncc2)cc1C(N)=O | 0.96% |
| CC1=C(C(=O)Nc2ccc3[nH]ncc3c2)C(c2ccc(Cl)c(Cl)c2)CC(=O)N1 (centres undefined) | -0.1% |
| Fc1cccc(COc2ccc(Nc3ncnc4sc(-c5cccs5)cc34)cc2Cl)c1 | -0.08% |
| CN1CCC(C(=O)Nc2n[nH]c3nnc(-c4ccccc4)cc23)CC1 | 1.27% |
| Cc1nn(C)c2cc(N(C)c3ccnc(Nc4cccc(S(N)(=O)=O)c4)n3)ccc12 | 6% |
| COC(=O)Nc1nc2cc(Oc3ccc(NC(=O)Nc4cccc(C(=O)O)c4)cc3)ccc2[nH]1 | 1.6% |
| CS(=O)(=O)CCNCc1nc(-c2ccc3ncnc(Nc4ccc(F)c(Cl)c4)c3c2)cs1 | 2.07% |
| CS(=O)(=O)CCNCc1ccc(-c2ccc3ncnc(Nc4ccc(OCc5ccccc5)c(Cl)c4)c3c2)o1 | -2.64% |
| COC(=O)Nc1nc2cc(Oc3cccc(NC(=O)Nc4cc(C(F)(F)F)ccc4F)c3)ccc2[nH]1 | 2.71% |
